The text below walks through data of PubChem BioAssay AID504332 (National Center for Advancing Translational Sciences (NCATS), 2011).

Where “and” joins values, the source holds several entries; their conditions need not be identical. Equal entries are not always repeated. The whole screen tested about 350,000 compounds, of which about 31,000 (8.9%) were called active. Entries that show only a call come without a potency. Inconclusive results (about 15%) are left out. Calls follow the shape of the dose curve; as a rule, active = well fitted inhibition curve with a large enough effect; inconclusive = small, poorly fitted or top-dose-only effect; inactive = no such curve, though single readings can be large or run the other way. The sample as a whole holds a higher share of actives than the screen did. Some compounds were tested as several samples or in several runs, with calls that do not always agree.
Potency is read from the fitted curve at half-maximal effect.

This test deals with Histone-lysine N-methyltransferase EHMT2 (Homo sapiens) (UniProt Q96KQ7). The experiment in a line: qHTS Assay for Inhibitors of Histone Lysine Methyltransferase G9a. Also: nearly all actives have a fitted effect of over 75% in size. The conditions noted are these: G9a H3K9 monomethylation, AlphaScreen, 2 h; series mostly up to 59 µM. In outline: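 Chemiluminescent proximity detection of H3K9 monomethylation, read after 10 min bead incubation in the dark. Reaction: 20 nM G9a, 500 nM biotin-H3K9 peptide, 20 uM SAM cofactor, 2 h, room temperature, following 15 min enzyme-compound preincubation.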
Sequence of Histone-lysine N-methyltransferase EHMT2 (Homo sapiens) (Q96KQ7 913-1193 limits assumed): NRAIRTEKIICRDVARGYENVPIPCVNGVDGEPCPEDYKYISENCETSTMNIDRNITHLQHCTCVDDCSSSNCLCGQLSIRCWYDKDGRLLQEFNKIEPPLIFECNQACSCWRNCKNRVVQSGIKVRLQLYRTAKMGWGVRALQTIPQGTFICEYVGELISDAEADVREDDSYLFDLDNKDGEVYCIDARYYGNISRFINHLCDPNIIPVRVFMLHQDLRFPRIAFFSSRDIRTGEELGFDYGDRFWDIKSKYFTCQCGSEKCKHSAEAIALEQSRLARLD
In the case of `Brc1ccc(-c2csc(N/N=C/c3ccc4c(c3)OCO4)n2)cc1`, the Potency is 3.55 µM (active).

As to `CCOC(=O)c1sc(NC(=O)COc2ncnc3ccccc23)c(C(=O)OCC)c1C`, the Potency result is “inactive”.

Turning to `CCOc1cccc(=O)c2c(C)n(CC3CCCO3)c(C)c12` (stereo unspecified), the Potency was 70.8 µM (active).

For `Cc1cccc(C(=O)OCC(=O)Nc2ccc(F)cc2)c1`, the Potency result is “inactive”.

For the molecule `CCOC(=O)c1sc(NC(=O)CSc2n[nH]c(CC)n2)nc1C`, the Potency result is “inactive”.

On to `CCn1cc(C(=O)OCC(=O)Nc2cccc(C)c2)c(=O)c2ccc(C)nc21`, for which the Potency result is “inactive”.

In the case of `CCNC(=O)CC1C(=O)N(c2ccc(F)cc2)C(=O)N1Cc1ccc(C)cc1` (stereo unspecified), the Potency entry is “inactive”.

`O=C(COC(=O)c1ccccn1)NNC(=O)c1ccc([N+](=O)[O-])cc1`: the Potency entry was “inactive”.

As to `COc1cc(OC)nc(N/N=C(\c2ccccc2)c2ccncc2)n1`, the Potency was 12.6 µM (active).

On to `COc1ccc(Cc2nnc(NC(=O)Cc3cccs3)s2)cc1`, for which the Potency is 39.8 µM (active).

In the case of `Cc1ccc(CNC(=O)CCc2c(C)nn(-c3ccc(N4CCCC4)nn3)c2C)cc1`, the Potency entry is “inactive”.

Turning to `O=C(CNC(=O)C(c1ccccc1)c1ccccc1)N/N=C\c1ccc2c(c1)OCO2`, the Potency result is “inactive”.

Regarding `COc1ccc(NC(=O)c2cc([N+](=O)[O-])ccc2NC(=O)CNC2CCCCC2C)c(OC)c1` (stereo unspecified), the activity, negative = inhibition is -24.2% [at 102 µM] (inactive).

As for `COc1ccc(-c2nc(C)c(CCNC(=O)c3ccc(C(F)(F)F)cc3)s2)cc1OC`, the Potency entry is “inactive”.

As for `CCc1ccc(OCC2c3cc(OC)c(OC)cc3CCN2C(C)=O)cc1` (stereo unspecified), the activity, negative = inhibition was -15.8% [at 102 µM] (inactive).

Regarding `O=C(CN1CCCCC1)Nc1ccccc1C(=O)NC1CC1`, the Potency result is “inactive”.

On to `COCCn1c(SC(C)C(=O)NC2CC2)nnc1-c1cccc(C)c1` (stereo unspecified), for which the Potency was 28.2 µM (active).

For the molecule `COc1cc(/C=C2\C(=N)N3N=C(CC(=O)N4CCOCC4)SC3=NC2=O)cc(OC)c1OC`, the Potency entry is “inactive”.

In the case of `COc1ccc(-c2nc3c(c(SCC(=O)Nc4ccc(C(=O)O)cc4)n2)Cc2ccccc2O3)cc1`, the Potency is 11.2 µM (active).

`Cn1c(=O)c2c(SCC(=O)NCC3CCCO3)nc(-c3ccccc3F)nc2n(C)c1=O` (stereo unspecified): the Potency entry was “inactive”.

As for `CCOCCCNCc1cc(Br)ccc1OCC`, the activity, negative = inhibition is 1.6% [at 12.7 µM] (inactive).

Regarding `C=CCn1c(SCc2ccc(C(=O)NCCO)cc2)nc2ccccc2c1=O`, the Potency result was “inactive”.

Turning to `O=[N+]([O-])c1cccc(S(=O)(=O)N2CCCCCC2)c1`, the Potency result was “inactive”.

As for `Cc1cccc(NC(=O)CSc2nc(-c3ccco3)cc(C(F)(F)F)n2)c1C`, the Potency result is “inactive”.

Turning to `CN1CCN(c2ncc3c(n2)CC(c2ccccc2F)CC3=O)CC1` (stereo unspecified), the Potency result was “inactive”.

`CNC(=O)C(=O)N/N=C/c1ccccn1`: the activity, negative = inhibition was -131% [at 12.7 µM] (inactive).

As to `COc1cc2[nH]c(=S)n(Cc3ccc(F)cc3)c(=O)c2cc1OC`, the Potency result is “inactive”.

`O=C1c2ccccc2C(=O)C1c1ccccc1`: the Potency entry was “inactive and 35.5 µM (active)”.

As to `CCCN1CCc2nc(N3CCN(C)CC3)ncc2C1`, the Potency result is “inactive”.

Regarding `CN(C(=O)COC(=O)CCCc1c[nH]c2ccccc12)c1c(N)n(Cc2ccccc2)c(=O)[nH]c1=O`, the Potency result is “inactive”.

For the molecule `COC(=O)c1ccc(CSc2nncn2N)cc1`, the Potency entry is “inactive”.

For the molecule `CC(C)OC(=O)CN1C(=O)c2ccccc2C1=O`, the activity, negative = inhibition was -1.86% [at 12.7 µM] (inactive).

As for `O=C(C1CCCO1)N1CCC(c2nc3ccccc3[nH]2)CC1` (stereo unspecified), the activity, negative = inhibition is -28.9% [at 12.7 µM] (inactive).

`CCN(C(=O)COc1ccc(C(=O)c2ccccc2)cc1)c1ccccc1`: the Potency entry was “inactive”.

For `CCOc1cccc(NC(=O)c2ccc(F)c(S(=O)(=O)N(CC)c3cccc(C)c3)c2)c1`, the Potency result is “inactive”.

For `CCN(CC(=O)Nc1ccccc1OC)C(=O)CC1CC2CCC1C2` (stereo unspecified), the Potency result is “inactive”.

For the molecule `N#Cc1ccc(N2Cc3ccccc3/C2=N/C(=O)Nc2ccc(Cl)cc2)cc1`, the Potency result was “inactive”.

For `NS(=O)(=O)c1ccc(CCNC(=O)CN2C(=O)c3ccccc3S2(=O)=O)cc1`, the Potency result was “inactive”.

On to `Cc1ccc(C(=O)Nc2ccccc2F)cc1S(=O)(=O)N1CCOCC1`, for which the Potency entry was “inactive”.

For the molecule `CC(C)(C)NS(=O)(=O)c1ccc(NC(=O)C2CCCO2)cc1` (stereo unspecified), the Potency entry is “inactive”.

In the case of `Cc1c(CNC(C)c2ccccc2)c(C(=O)O)c(C)n1Cc1c(F)cccc1Cl` (stereo unspecified), the Potency result was “inactive”.

For `COc1ccc(CC(=O)Nc2sc(Cc3ccccc3)c(C)c2C(N)=O)cc1`, the activity, negative = inhibition is -34.6% [at 102 µM] (inactive).

For the molecule `CCc1c(C)sc(NC(=O)/C=C/c2ccc3c(c2)OCO3)c1C(=O)OC`, the Potency entry is “inactive”.

As for `O=C(CN1CCOCC1)Nc1ccc(NC(=O)CN2CCOCC2)c(Cl)c1`, the Potency result is “inactive”.

In the case of `CSc1ccc(CCNC(=O)c2cc(C)nc3c2c(C)nn3-c2cccc(F)c2)cc1`, the Potency entry is “inactive”.

Take `O=C(Nc1ccc(F)cc1F)c1cnn(-c2ccc(F)cc2)c1-n1cccc1`: the Potency entry is “inactive”.

As to `O=C(O)COc1nsnc1N1CCOCC1`, the Potency result is “inactive”.

`O=C(NCc1ccncc1)C1CCCN(S(=O)(=O)c2ccc(Br)cc2)C1` (stereo unspecified): the Potency result is “inactive”.

For the molecule `CC(c1ccccn1)N(C)C(=O)c1ccc2nc(Cc3cccc(Cl)c3)oc2c1` (stereo unspecified), the Potency result is “inactive”.

On to `Cc1cccc(Cn2cnc3c(N)c(C)c(C)cc32)c1`, for which the Potency is 44.7 µM (active).

Regarding `COc1ccc(-c2ccc(=O)n(CC(=O)Nc3ccc(Br)cc3F)n2)cc1`, the Potency entry is “inactive”.

Turning to `O=C1c2ccccc2C(=O)N1CCC(O)C[N+](=O)[O-]` (stereo unspecified), the Potency was 31.6 µM (active).

On to `Cc1nn(-c2ccccc2)c2c1c(C)c(CCC(=O)NCC1CCCO1)c(=O)n2C` (stereo unspecified), for which the Potency entry was “inactive”.

On to `CCC(CC)c1nnc(NC(=O)c2nn(C)c(=O)c3ccccc23)s1`, for which the activity, negative = inhibition was 1.31% [at 102 µM] (inactive).

For the molecule `O=C(CSc1ncc(CO)n1Cc1ccc(F)cc1)NCc1ccco1`, the Potency result is “inactive”.

Take `CC(=O)NC(CC(=O)O)c1ccc(F)cc1` (stereo unspecified): the Potency entry is “inactive”.

For the molecule `O=C1CCN(CCCc2ccccc2)CCN1CCO`, the activity, negative = inhibition is -2.88% [at 102 µM] (inactive).

On to `CC(=O)N1c2ccccc2N(Cc2ccc([N+](=O)[O-])cc2)C(=O)C1(C)C`, for which the Potency result was “inactive”.

For the molecule `COc1cc(CN2CC(C)CC(C)C2)cc([N+](=O)[O-])c1O` (stereo unspecified), the Potency entry was “inactive”.

Take `CCOc1ccc(-c2nonc2NC(=O)c2oc3ccc(C)cc3c2C)cc1OCC`: the Potency result was “inactive”.

Consider `CCC(=O)Nc1ccc(-c2ccc(N3CCCCC3)nn2)cc1`, for which the Potency result was “inactive”.

Consider `Fc1cccc(-n2ncc3c2ncn2nc(-c4ccccc4Cl)nc32)c1`, for which the Potency entry was “inactive”.

With `Cc1ccccc1NC(=O)CSc1nc2ccc(Nc3nc(N4CCOCC4)nc(N4CCOCC4)n3)cc2s1`, the Potency result is “inactive”.

In the case of `O=C(Nc1ccccc1Br)c1cc(CN2CCCC2)on1`, the Potency entry is “inactive”.

For `CCOc1cc2[nH]c(=S)n(Cc3ccc(C(=O)N4CCN(C)CC4)cc3)c(=O)c2cc1OCC`, the Potency entry was “inactive”.

`O=c1c(=O)n(Cc2c(F)cccc2Cl)ccn1Cc1ccccc1`: the Potency result is “inactive”.

Turning to `Cc1cc(C)c(C(=O)CSc2nc(C)cc(=O)[nH]2)c(C)c1`, the Potency was 31.6 µM (active).

For the molecule `COc1ccc(-c2nn(-c3ccccc3)cc2C(=O)Nc2nc(CC(C)=O)ns2)cc1`, the Potency result is “inactive”.

For the molecule `COc1cc(NC(=O)CN2CCN(S(=O)(=O)c3ccc(Br)cc3)CC2)cc(OC)c1`, the Potency result is “inactive”.

`Cc1ccc(S(=O)(=O)N2CCc3cc(C(=O)Nc4ccc(Cl)cc4C)ccc32)cc1`: the Potency entry is “inactive”.

In the case of `Cc1ccc(OCc2n[nH]c(=S)n2-c2ccccc2)cc1`, the Potency is 1.58 µM (active).

Take `Cc1ccc(CCNC(=O)c2ccc3c(c2)nc2n3CCC(C)C2)cc1` (stereo unspecified): the Potency entry was “inactive”.

On to `O=C(CSc1nnc(CNC(=O)c2ccc(F)cc2)o1)Nc1ccc2c(c1)OCO2`, for which the Potency entry is “inactive”.

Take `CCn1c2ccccc2c2nnc(SCC(=O)O)nc21`: the Potency is 10 µM (active).

For `c1ccc(Nc2n[nH]nc2-c2ccccc2)cc1`, the Potency entry was “inactive”.

As for `CC(C)(C)OC(=O)NCCCCCNC(=O)c1[nH]cnc1C(=O)Nc1nccs1`, the activity, negative = inhibition is 3.9% [at 0.501 µM] (inactive).

For the molecule `N=C1/C(=C/c2cccn2-c2cccc([N+](=O)[O-])c2)C(=O)N=C2SC=CN12`, the Potency entry was “inactive”.

Consider `N#C/C(=C\c1ccc(O)c(O)c1)C(=O)NCc1ccccc1`, for which the Potency is 5.01 µM (active) and 5.62 µM (active) and 4.74 µM (active).

Turning to `CC1CN(C(=S)Nc2ccc(Br)cc2Cl)CC(C)O1` (stereo unspecified), the Potency entry is “inactive”.

`COc1ccc(S(=O)(=O)N2CCCCC2)cc1NC(=O)C1CC(=O)N(c2ccc3c(c2)OCCO3)C1` (stereo unspecified): the Potency entry was “inactive”.

Turning to `COc1cccc(C(=O)c2sc3nc(-c4ccccc4)cc(C(F)(F)F)c3c2N)c1`, the Potency result was “inactive”.

With `COc1cc(OC)c(NC(=O)c2c3c(nn2C)-c2ccccc2SC3)cc1Cl`, the Potency result is “inactive”.

`Cc1csc(NC(=O)NC2(C(F)(F)F)Oc3ccccc3O2)n1`: the Potency is 2 µM (active).

As to `CCOC(=O)N1CCN(C(=O)c2ccc3c(=O)n(CCc4ccc(OC)c(OC)c4)c(=O)[nH]c3c2)CC1`, the Potency entry was “inactive”.

As to `Cc1c(NC(=O)CSc2nnc(-c3cccnc3)n2N)c(=O)n(-c2ccccc2)n1C`, the activity, negative = inhibition is 24.5% [at 12.7 µM] (inactive).

As for `Cc1cccc(N2CC(C(=O)Nc3ccccc3N3CCCC3)CC2=O)c1C` (stereo unspecified), the Potency was 70.8 µM (active).

Turning to `CCN(CC)CCn1c(=S)[nH]c2ncccc2c1=O`, the Potency was 15.8 µM (active).

With `Cc1cc(C)c(/C=C2\C(=O)Nc3ccccc32)[nH]1`, the Potency is 4.47 µM (active) and 16.8 µM (active); the activity, negative = inhibition was -50.4% [at 12.7 µM] (inactive).

Turning to `Cc1ccccc1OCC(=O)Nc1ccc(S(=O)(=O)N2CCOCC2)cc1`, the Potency result was “inactive”.

For `COc1ccccc1C1=CC(=O)C[C@H](c2ccc(F)cc2)C1`, the activity, negative = inhibition is -10.3% [at 0.501 µM] (inactive).

For `CC(C)(C)N(Cc1ccccc1)C(=O)COC(=O)CCc1c[nH]c2ccccc12`, the Potency was 14.1 µM (active).

As to `CN(C)S(=O)(=O)c1ccc(C(=O)NCC2(N3CCOCC3)CCCCC2)cc1`, the activity, negative = inhibition was 0.405% [at 2.33 µM] (inactive).

For `CC(C)NC(=S)N1CCN(C(c2ccccc2)c2ccccc2)CC1`, the Potency result was “inactive”.

As for `COc1ccc(CCc2nc(-c3cccs3)no2)cc1`, the Potency entry is “inactive”.

On to `CCN(CC)c1ccc2cc(C(N)=O)/c(=N\NC(=O)c3ccncc3)oc2c1`, for which the Potency entry was “inactive”.
